Bioassay records deposited in PubChem BioAssay by National Center for Advancing Translational Sciences (NCATS).
The sample as a whole holds a higher share of hits than the screen did.
Pf Dd2 inh: blocks in vitro growth of P. falciparum Dd2 | P. falciparum Dd2 growth, SYBR Green, 72 h | Potency, µM (series often up to 28.9 µM), inactives show at the top dose activity, negative = inhibition, most hits filed as inhibitors | hit rate 4.3% among 120,000 | AID 1347417; active means well fitted inhibition curve with a large enough effect;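 further: plate controls were DMSO vehicle for no effect and reference drug for full effect; nearly all actives have a fitted effect of over 65% in size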
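Infected erythrocytes (Dd2, 0.3% parasitemia, 2.5% hematocrit final) are added to compound in RPMI-1640/Albumax II medium, grown 72 h at 37C in low oxygen, then lysed with saponin/Triton-X containing SYBR Green and read by fluorescence.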
The depositor's hits bear a star; i = inactive; [ ] = dose if it differs, or a comment. Potency means the concentration at half of the fitted maximal effect.

SMILES	Pf Dd2 inh
CC(C)c1ccc(Nc2c(-c3ccccc3O)nc3cnccn23)cc1	3.5µM*
COc1ccc(-c2nc(C3CC3)nc3c2CCN(Cc2ccnn2C)CC3)cc1	-1%
O=[S+]1([O-])NCC2(CCN(CC3CCOCC3)C2)Oc2ncccc21 (configuration not stated)	13%
Nc1c(C(=O)Nc2ccc(Cl)c(C(F)(F)F)c2)sc2nc3c(cc12)N1CCC3CC1	2.8µM*
O=C1CC(C(=O)O)C2(CCN(c3ncc(C(=O)O)cc3Cl)CC2)N1 (configuration not stated)	2%
CC(C)N1C[C@H](O)C[C@H]1c1nnc2n1CCN(C(=O)c1cccn1C)C2	43%
Cc1cccnc1NC(=O)Cn1nc2c(cc1=O)CCCCC2	14%
CCCCN(C)CCNC(=O)c1cc(-c2cccnc2)nc2ccc(S(=O)(=O)N3CCC(C)CC3)cc12	5µM*
O=C(COc1cccnc1)N[C@@H]1[C@@H]2CCO[C@@H]2[C@@H]1C1CCCC1	-5%
O=C(c1ccn[nH]1)N1CCC(c2noc(COc3ccc(F)cc3)n2)C1 (configuration not stated)	i
O=C(CC1CCCCN(Cc2ccccc2)C1=O)N1CCN(c2ccc(F)cc2)CC1 (configuration not stated)	11µM*
Cc1cccc(-n2nc(C)c(CCC(=O)N(C)C(C)C)c2Oc2ccc(F)cc2F)c1	-6%
O=C(NCc1cc2n(n1)CCNC2)C1CCCN(c2ccccn2)C1 (configuration not stated)	-11%
NC(=O)c1ccc(-c2cccc3c2CCNC3)s1	-5%
COc1ccc(CN2CCN(c3ncnc4sc5c(c34)CCCC5)CC2)cc1F	-25%
COc1ccc(C2(C(=O)NCCc3ncc(C)n3CC3CC3)CC2)cc1	-32%
COc1cccc(CN2CCOC3CCN([S+](=O)([O-])c4ccccc4C)CC3C2=O)c1 (configuration not stated)	i
O=C(c1ccccn1)N1CCCC2(CC(c3cccnc3)=NO2)C1 (configuration not stated)	2%
COc1cc(CN2CCN(Cc3cnc(SC)nc3)CC2CCO)cc(OC)c1 (configuration not stated)	i
CC[C@H]1CN2CC[C@H]1C[C@@H]2CNS(=O)(=O)c1ccccc1	i
O=C(NC1CCc2nnc(C3CC3)n2CC1)c1ccsc1 (configuration not stated)	22%
Cc1ccc(NS(=O)(=O)c2ccc3c(c2)NC(=O)CCS3)cc1C	10µM*
COc1ccc(/C=C/c2ccc3c(c2)C(=O)N2C[C@@H](NC(=O)CC(C)(C)CC(=O)O)C[C@H]2C(=O)N3)cc1	14µM*
COc1ccc(-c2cc3c(c(OC)c2)OCCNC3)nn1	-9%
O=C(c1ccccc1)N1CCCC(c2nn(-c3ccccc3)c(=O)[nH]2)C1 (configuration not stated)	-24%
SMILES	Pf Dd2 inh
Cc1c[nH]c(C(=O)N2CCCC(CCc3cccc(C(F)(F)F)c3)C2)c1 (configuration not stated)	-22%
CCC(=O)N1CCCC(n2c(C)cnc2-c2cccnc2)C1 (configuration not stated)	3%
CCn1cc(CN2C[C@@H]3C(=O)N(Cc4ccc5c(c4)OCO5)C(=O)[C@@H]3C2)cn1	73%
Cc1ccccc1N1CCCN(Cc2cccc(CCN)c2)CC1	8.9µM*
Cc1nc2ccc(Cl)cn2c1C(=O)N1CCC2(CCCN(C)C2=O)C1 (configuration not stated)	-5%
O=C(c1cccnc1)N1CCC(Oc2cccnc2)C1 (configuration not stated)	35%
O=c1n(-c2ccncc2)nc2n1CCN(CC1CC1)C2	18%[44.1 µM]
CN(Cc1cc(-c2ccccc2)no1)Cc1ncccc1C(=O)O	1%
O=C(NCCCN1CCN(c2ccccc2)CC1)c1ccc2nc(CCc3ccccc3)oc2c1	7.9µM*
CN(C)c1ncnc2sc3c(c12)CCN(Cc1ccc2cc[nH]c2c1)C3	1.3µM*
COCc1nc2nc(-c3ccccc3)c(-c3ccc(OC)cc3)cc2n1C	i
CC(=O)NC[C@H]1C[C@@H]2CCN1C[C@@H]2c1cc(-c2ccc3ccccc3c2)nn1C	i
COC1CCCN(C(=O)c2cc(-c3ccc(F)cc3)cc3ncn(C)c23)C1 (configuration not stated)	i
COC(=O)CNC(=O)C1CCN(S(=O)(=O)c2cccc3nsnc23)CC1	12%
COc1ccc(CN2CCCCC23Cc2ccccc2CN(C(=O)CCC(=O)O)C3)cc1 (configuration not stated)	-22%
Cc1nc(-c2ccccc2)n(Cc2ccc(F)cc2F)c(=O)c1CCO	i
Cc1ccc(S(=O)(=O)N2C[C@H](F)C[C@@H]2C(=O)N2CCOCC2)cc1Cl	-23%
Cc1nonc1CN(C)C(=O)CC(c1ccccc1)c1ccc2c(c1)OCO2 (configuration not stated)	-10%
CCCN1CCNc2cc(Nc3ccccc3)ncc2C1	8.9µM*
CC(=O)N1CC2(CCN(Cc3ccc(Cl)cc3)CC2)Cc2ccccc21	-21%
Cc1ncoc1C(=O)N1CCCN(C(=O)C2CC2)C(c2ccccc2)CC(=O)NCC1 (configuration not stated)	0%
CCCCN(CCCC)CCNC(=O)c1cc(-c2cccnc2)nc2ccc(S(=O)(=O)N3CCC(C)CC3)cc12	-25%
COc1ccc(N2CC(c3noc(-c4cc(C)cc(C)c4)n3)CC2=O)cc1OC (configuration not stated)	6%
CCCN1CC2(CCN(C)CC2)CC1C(=O)N(C)Cc1nnc(C)o1 (configuration not stated)	2%
O=C(CCC[C@@H]1[C@H]2CCCN3CCC[C@@H](CN1C(=O)c1ccccc1)[C@@H]23)NCc1ccc(F)cc1	-6%
SMILES	Pf Dd2 inh
NC(=O)[C@@H]1CN(C(=O)C2CCCC2)C[C@H]1COc1ccccc1	4%
COc1cc(NC(=O)CC2C(=O)NCCN2C(C)C)ccc1NC(=O)C(C)(C)C (configuration not stated)	-6%
O=C(c1ccccc1Cl)N1CCN(C(=O)c2nnn3c2COC(c2ccccc2)C3)CC1 (configuration not stated)	-5%
Cc1noc(C)c1CC(=O)NC1CCCc2c1[nH]c1c(Cl)cccc21 (configuration not stated)	7.9µM*
CCN(C(=O)CSc1nc(-c2ccc(C(C)C)cc2)no1)c1ccccc1	1.1µM*
Cc1ccn2c(Nc3c(C)cccc3C)c(-c3ccc(Cl)s3)nc2c1	7.9µM*
O=C(O)Cn1ccc2cc(OCC3CCN(C(=O)OC4CCCC4)CC3)cnc21	i
COCCC(=O)NCCC1CCN(C(=O)Nc2cc(F)ccc2F)CC1	-3%
